A selection: hits, their analogues and other compounds. The true share with any hit is near 2.8%.
PTHR1 ag = activates the human parathyroid hormone receptor PTHR1; Q03431; HEK293 GP2 PTHR1 cells, GloSensor cAMP luminescence, 1 h; Potency, µM (doses to about 115 µM), for the others: at the top dose activation, hits mostly activators; 0.075% of 410,000 active; AID 743266; further: potency means the concentration at half of the fitted maximal effect; nearly all actives have a fitted effect of over 55% in size
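HEK-293-derived GP2 cells expressing PTHR1 and a GloSensor cAMP reporter, 3,000/well, plated overnight, given luciferin plus IBMX (each 0.5 mM as added) for 1 h at 37 °C, then compound for 1 h at 37 °C. Luminescence was read after 15 min at room temperature.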
DRD3 antagonist = blocks the human D3 dopamine receptor. P35462. D3R cells, DiscoveRx beta-arrestin luminescence, antagonist mode; active compounds read low. max response, negative = inhibition, %. 2.5% of 360,000 active; in the data active means max response below about -50%; inconclusive means no clear call, values can overlap the other calls; further: on the % scale 0 is the no-effect control and ±100 the full control effect
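Cells expressing the human receptor were seeded at 1500 cells/well, incubated overnight at 37 degrees C in 5% CO2, then exposed to library compounds with dopamine controls for 90 minutes at 37 degrees C before luminescent detection.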
MBNL1 CUG block = inhibitors of human MBNL1 binding to CUG repeat RNA; Potency, µM (highest dose often 57.5 µM), inactives show at the highest dose activity change, negative = inhibition, hits mostly inhibitors; 0.036% of 280,000 active; Q9NR56; TR-FRET MBNL1-His/biotin-(CUG)12 binding, 665/545 ratio; active means well fitted inhibition curve with a large enough effect in the signal ratio, with a control signal flat, not every such curve was filed as active; inconclusive means small, poorly fitted or top-dose-only effect, or effect the other way, or a change in a side signal; inactive means no such curve, though single readings can be large or run the other way; the % refers to the signal ratio; further: potency means the concentration at half of the fitted maximal effect; on the % scale 0 is the no-effect control and ±100 the full control effect
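MBNL1-His + Biotin-(CUG)12, cpd titration 92 nM–58 uM; Tb anti-His Ab 0.055 ng/ul, SA-XL665 5 nM (final); 60 min RT; ratiometric 665/545 nm, Ex 340 nm; normalized to buffer and full-complex controls.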
CBFb RUNX1 block = inhibitors of human CBF-beta and RUNX1 interaction; 230,000 tested, under 10 active; Potency, µM (titrated, usually from 59.8 µM), without a hit: at the highest dose activity, negative = inhibition, hits mostly inhibitors; AlphaScreen CBFb-His/RUNX1-biotin binding, biochemical; AID 1477; Q01196+Q13951; further: % of control where 0% means no effect
Target sequence (Q01196 whole entry, looked up): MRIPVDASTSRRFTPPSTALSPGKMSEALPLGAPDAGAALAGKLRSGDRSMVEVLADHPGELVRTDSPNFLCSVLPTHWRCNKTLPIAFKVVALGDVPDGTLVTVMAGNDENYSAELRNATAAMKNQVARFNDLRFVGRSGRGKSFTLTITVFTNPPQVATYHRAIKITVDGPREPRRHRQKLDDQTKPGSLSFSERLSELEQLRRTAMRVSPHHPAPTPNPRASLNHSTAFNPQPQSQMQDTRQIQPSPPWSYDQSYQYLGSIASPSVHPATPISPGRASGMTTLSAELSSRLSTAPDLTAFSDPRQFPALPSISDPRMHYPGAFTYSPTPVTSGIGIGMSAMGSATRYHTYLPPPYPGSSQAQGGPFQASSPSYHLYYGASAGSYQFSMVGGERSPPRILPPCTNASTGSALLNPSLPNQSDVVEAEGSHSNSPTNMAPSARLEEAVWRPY
Target sequence (Q13951 whole entry, looked up): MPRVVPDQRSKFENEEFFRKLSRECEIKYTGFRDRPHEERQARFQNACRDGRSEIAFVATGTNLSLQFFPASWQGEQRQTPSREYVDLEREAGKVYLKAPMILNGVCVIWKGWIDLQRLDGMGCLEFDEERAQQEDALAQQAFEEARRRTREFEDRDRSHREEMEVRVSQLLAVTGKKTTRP
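His-tagged CBF-beta and biotinylated RUNX1 (30 nM each) were premixed 20 min at room temperature, exposed to compound for 15 min, then given nickel-chelate and streptavidin AlphaScreen beads (50 ng each). After 90 min, AlphaScreen signal was read.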
D3 ag = activates the human D3 dopamine receptor; P35462; D3R DiscoveRx beta-arrestin cells, luminescence, 90 min; max activation, %; 0.58% of 410,000 active; AID 652048; in the data active means max activation above about 30%; further: 0% is about no effect
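Cells at 1500/well, incubated overnight, then treated with pinned compounds (dopamine as control) for 90 min at 37 degrees C. DiscoveRx reagent added for 30 - 60 minutes at room temperature; luminescence read.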
a7 integrin act = activators of alpha7 integrin expression for muscular dystrophy. alpha7betagal myoblasts, beta-gal FDG fluorescence, 48 h. Potency, µM (highest dose often 38.3 µM), for inactives: at the top dose activation, usual class: activators. 0.064% of 350,000 active;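 further: potency means the concentration at half of the fitted maximal effect; 100% = response of the positive control SU9516; nearly all actives have a fitted effect of over 60% in size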
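alpha7betagal+/- myoblasts (passage 13, 250/well) treated 48 h at 37C with compounds at 1:260 dilution of DMSO stock. Lysed, then beta-galactosidase activity read as FDG fluorescence (ex 480/em 540) after 30 min, with pre-read for autofluorescence.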
* = called active by the depositor; i = inactive; ? = inconclusive; / = no result given; ! = not active in a repeat; [ ] = remark or other dose. Unless noted, the call rests on the fitted dose curve; in most records, active means well fitted curve in the direction sought with a large enough effect; inconclusive means small, poorly fitted or top-dose-only effect, or another doubt; inactive means no such curve, though single readings can be large; an effect the other way counts as inactive or inconclusive.

SMILES	PTHR1 ag	DRD3 antagonist	MBNL1 CUG block	CBFb RUNX1 block	D3 ag	a7 integrin act
C=CC[C@H](CC(=O)N(CCO)Cc1ccccc1)C(=O)N[C@@H](C)COC(=O)[C@H](CC=C)CC(=O)OC(C)(C)C	-2%	17	/	/	43*	15%
CC(C)(C)OC(=O)N[C@H]1C=C[C@@H](OC(=O)CC(=O)OCC(F)(F)F)C1	i	0	/	/	11	10%
CC(C)OCCCNC(=O)c1ccc(CN2CCc3ccccc3C2)cc1	-25%	-67*	-2%	/	-20	-13%
O=C(NNC(=O)c1ccc2nonc2c1)Nc1ccc(Cl)cc1	-21%	-69*	?	4%	-21	-40%
C=C1C(=O)O[C@H]2[C@H]1[C@H](OC(=O)/C(C)=C\C)C[C@]1(CO1)[C@@H]1[C@H](OC(C)=O)C=C(C)[C@]21O	-3%	0	/	/	5	-45%
COc1ccc(CN2C(=O)C(CC(C)C)Nc3ncnc(N4CCN(c5ccccc5)CC4)c32)cc1 (stereo not drawn)	20%	-10	/	/	-8	-12%
Cc1noc(C)c1COc1ccc(C(=O)O)cc1	i	-16	-6%	3%	33*	-15%
O=c1cc(-c2ccc(F)cc2)nc(SCc2nc(-c3ccccc3Cl)no2)[nH]1	-12%	/	/	/	-15	/
COc1cc(/C=N/NC(=O)c2cccc(NC(=O)c3ccccc3C)c2)ccc1O	i	26	13%	/	3	0%
COc1ccc(NC(=O)Nc2cccs2)cc1Cl	-33%	-63*	-18%	-4%	-1	5%
Oc1c(C(Nc2cccc(C(F)(F)F)c2)c2ccncc2)ccc2cccnc12 (stereo not drawn)	i	-54*	15%	-26%	7	-28%
Cn1cccc1C(=O)NC(=O)COC(=O)c1ccc(S(C)(=O)=O)c([N+](=O)[O-])c1	-19%	-77*	/	/	-13	-56%
Cc1nn(Cc2n[nH]c(=S)n2Cc2ccccc2)c(C)c1Cl	-21%[57.5 µM]	-87*	-12%	1%	-1	19%
CC1(C)S[C@@H]2[C@H](NC(=O)Cc3ccccc3)C(=O)N2[C@H]1C(=O)O (tested in a mixture with another compound)	/	/	/	/	-6	/
O=C1NCC(COCc2ccccc2)O1 (stereo not drawn)	i	-16	3%	9%	4	9%
Cn1c(-c2ccccc2)c(C(=O)CCl)c2ccccc21	-96%	-51*	-4%	-7%	-6	-66%
CNc1nc(Oc2ccc3sc(C)nc3c2)c2sccc2n1	-33%	12	/	/	13	/
O=C(NCc1ccccc1)OCCN1CCN(Cc2ccccc2)CCC1=O	-7%	-68*	?	-8%[89.1 µM]	-10	-29%
OC(CN1CCN(c2cccc(Cl)c2)CC1)C(c1ccccc1)c1ccccc1 (stereo not drawn)	-4%	-72*	/	17%	-10	/
CCC(c1nnnn1-c1ccc2c(c1)OCCO2)N1CCN(CC)CC1 (stereo not drawn)	-19%	-29	/	/	-9	/
Cn1c(SCCN2CCCCC2)nnc1-c1ccccc1Br	i	-63*	2%	-1%	-4	-17%
COc1ccccc1OCC(=O)NNC(=O)CCCC(=O)NNC(=O)COc1ccccc1OC	i	0	1%	/	0	42%
CCN(CC)S(=O)(=O)c1ccc(OC)c(NC(=O)c2ccc([N+](=O)[O-])cc2)c1	-19%	-17	?	-7%	-6	10%
CCOc1ccc(NC(=O)C2CCCN(S(=O)(=O)c3cccc4nonc34)C2)cc1 (stereo not drawn)	-50%	/	/	/	-3	/
O=C(O)c1cccc2c1C(=O)c1ccc(N3CCN(Cc4ccc5c(c4)OCO5)CC3)cc1S2(=O)=O	-26%	0	/	/	-4	20%
SMILES	PTHR1 ag	DRD3 antagonist	MBNL1 CUG block	CBFb RUNX1 block	D3 ag	a7 integrin act
Oc1c(CN2CCOCC2)cc(-c2ccccc2)cc1CN1CCOCC1	-13%[57.5 µM]	-83*	0%	0%	-5	-14%
CC(C)C[C@H]1CNC(=O)C(=O)N1C[C@H](C)NC(=O)Cc1ccccc1	5%	-52*	-2%	/	-29	9%
S=c1[nH]nc(COc2ccccc2)n1/N=C/c1ccc(Cl)c(Cl)c1	-2%	-22	-11%	/	-4	2%
O=[N+]([O-])c1cnn(-c2nc(-c3ccccc3)cc(C(F)(F)F)n2)c1	i	-24	0%	2%	1	-6%
Cc1ccc(OCCN2CCN(C(=O)CCC(=O)Nc3nnc(C)s3)CC2)cc1	-6%[57.5 µM]	-3	-2%	-3%	37*	16%
O=C(Nc1ccccc1F)N(CCCN1CCOCC1)Cc1cc2cc3c(cc2[nH]c1=O)OCCO3	-16%[57.5 µM]	-55*	-10%	1%	2	10%
COc1cc(C)c(S(=O)(=O)N2CCOCC2)cc1C(C)C	i	-88*	3%	10%	3	-1%
CN=c1scc(-c2ccc(F)cc2)n1/N=C/c1ccc(O)c(O)c1	-18%	1	19%	?	95*	-45%
COc1cccc(CN(C)CC(=O)Nc2ccccc2C(C)C)c1	-13%	-25	-6%	-22%	-5	4%
O=c1c2ccccc2[nH]c(=S)n1CCCN1CCN(c2ccccc2)CC1	-7%	-71*	-11%	/	-11	10%
CCN(CC)S(=O)(=O)c1ccc2c(c1)N(CC(=O)Nc1cccc(C#N)c1)C(=O)CO2	i	/	/	/	-16	/
CC1=C(c2ccc(C)c(C)c2)S(=O)(=O)N=C1N1CCC(C(=O)NCCc2ccc(Cl)cc2)CC1	-43%	/	/	/	0	/
COc1ccc(C2=CC3=C(Br)C(=O)C(C)(OC(=O)c4cccs4)C(=O)C3=CO2)cc1 (stereo not drawn)	-31%	-55*	/	-2%	10	1%
COc1cc(F)cc(-c2ccc3c(c2)c(-c2cccs2)c(-c2cc(OC)cc(OC)c2)n3C)c1	-26%	4	/	/	-10	8%
Cn1c(C(=O)NCCN2CCc3ccccc3C2)cc2c(=O)n(C)c3ccccc3c21	8%	-88*	-6%	-4%	-12	3%
O=C(CN1CCN(Cc2ccccc2)CC1)c1ccc(Br)cc1	i	-62*	-8%	2%	-35	-26%
CN(C)CCCn1c(N)c(S(=O)(=O)c2ccccc2)c2nc3ccccc3nc21	-25%	?	-4%	7%	-4	0%
CCn1c(CNC(=O)c2ccc(OC)cc2)nnc1SCC(=O)Nc1ccccc1	-7%	/	/	/	-9	/

Assay outcomes deposited in PubChem by National Center for Advancing Translational Sciences (NCATS).
